Reference: PubChem BioAssay
Results with a measured potency or affinity are listed apart. Calls of active or inactive are those of the source. The limit is not given here; nearly all actives have IC50 up to about 0.91 µM.

Molecular target: Calcium-dependent protein kinase 4 (Plasmodium falciparum (isolate 3D7)) (UniProt Q8IBS5)
Experiment: PfCDPK4 kinase inhibitors, biochemical, TCAMS library (AID 1159588)
Details: recombinant PfCDPK4, Kinase-Glo ATP depletion luminescence

Sequence of Calcium-dependent protein kinase 4 (Plasmodium falciparum (isolate 3D7)) (Q8IBS5 whole entry, looked up): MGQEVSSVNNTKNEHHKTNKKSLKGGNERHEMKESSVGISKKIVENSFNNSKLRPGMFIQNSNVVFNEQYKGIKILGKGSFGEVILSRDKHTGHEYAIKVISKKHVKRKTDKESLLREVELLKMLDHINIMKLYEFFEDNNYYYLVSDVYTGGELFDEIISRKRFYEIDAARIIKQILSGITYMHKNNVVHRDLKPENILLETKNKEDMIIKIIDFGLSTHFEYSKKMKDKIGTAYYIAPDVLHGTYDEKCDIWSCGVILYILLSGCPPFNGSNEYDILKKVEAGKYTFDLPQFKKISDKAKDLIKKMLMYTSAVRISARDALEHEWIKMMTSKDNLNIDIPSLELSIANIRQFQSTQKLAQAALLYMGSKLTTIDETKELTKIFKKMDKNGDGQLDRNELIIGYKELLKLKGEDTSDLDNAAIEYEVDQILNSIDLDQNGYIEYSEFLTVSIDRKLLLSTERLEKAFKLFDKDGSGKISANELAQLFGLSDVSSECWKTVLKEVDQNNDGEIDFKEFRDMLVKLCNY

outcome, inactive:
COc1cc(OC)cc(C(=O)Nc2ccc(Nc3nc(C)cc(N(C)C)n3)cc2)c1, Cc1ccc(C=C2SC(=Nc3ccccc3)NC2=O)c(C)c1, CC(C)(C)c1nn(-c2ccccc2)c2[nH]c(=O)c(CNCc3ccc4c(c3)OCO4)cc12, Cc1[nH]nc2cc(Nc3nccc(Nc4ccc(Oc5ccccc5)cc4)n3)ccc12, Cc1cc(Nc2ccc(OCc3ccccc3Cl)cc2)c2cc(Cl)ccc2n1, O=C(NCCc1cccc(F)c1)c1cc(Br)cc(N2CCN(c3ccncc3)CC2)c1, COC(=O)/C=C/c1ccc(CCC(C)NCC(O)c2cccc(Cl)c2)cc1 (stereo not given), O=[N+]([O-])c1ccc(C(O)CNCCc2ccccc2)cc1OCc1ccccc1 (stereo not given), Cc1sc2nc(CSc3ccccc3)nc(N3CCN(CC(=O)NC4CC4)CC3)c2c1C, O=C(c1ccc(F)c2ccccc12)N1CCc2cc3nccc(N4CCN5CCC[C@H]5C4)c3cc21, Cc1[nH]c2ccccc2c1C(=O)C(C)Sc1n[nH]c(-c2ccccc2Br)n1 (stereo not given), CN(C)CCCOc1cc(NC(=O)Nc2ccc(-c3ccncc3)c3ccccc23)ccc1I, CC[C@H](C)CNC(=O)c1cncc(-c2ccc(CNCC3CNCCCO3)cc2)c1 (stereo not given in full), Cc1cnc(C(=O)Nc2cccc(-c3cccc(-c4nc5ccc(F)cc5[nH]4)c3)c2)cn1, O=C(NCc1cc2c(cc1Cl)OCO2)c1ccc(CNC2CCN(Cc3ccccc3)CC2)cc1, CCN1CCN(Cc2c(O)ccc3c(=O)c(Oc4cc(C)cc(C)c4)c(C(F)(F)F)oc23)CC1, O=S(=O)(c1ccc(OCc2ccc(Cl)cc2)cc1)c1cc2c(cc1OCc1ccccc1)CCN(CC1CC1)CC2, CC(C)CC(=O)Nc1cc(=O)[nH]c2nc(-c3ccccc3)nn12, COc1ccc(-c2ccc(NC(=O)c3ccc(F)cc3)cc2)cc1CN1CCCN(C)CC1, CC(C)(C)c1ccc(CNC(=O)c2ccc(-c3nc4ccc(C(C)(C)C)cc4[nH]3)cc2)cc1, COc1ccccc1C1CCN(C2CCC(NC(=O)/C=C/c3cccc(C(F)(F)F)c3)CC2)CC1 (stereo not given), COC(=O)c1ccc(-c2ccc(C(=O)NCC3CCN(c4nc(N)c5cc(OC)c(OC)cc5n4)CC3)cc2)cc1, COc1nc2c(CCN3CC[C@H](NCc4ccc5c(c4)NC(=O)CO5)[C@H](O)C3)c(Cl)cnc2cc1F, CCCCCC1c2[nH]c3ccccc3c2CCN1C(=O)OCc1ccccc1 (stereo not given), CCC[C@@H]([C@@H](CC1CCCCC1)C(=O)N[C@H](C(=O)Nc1nccs1)C(C)(C)SCCNC(=O)OCc1ccccn1)N(O)C=O, N=c1c(C(=O)NCc2ccccc2)cc2c(=O)n3ccccc3nc2n1CCc1ccccc1, CN(CCCCCN1CCC(NC(=O)Nc2ccc(Oc3ccccc3)cc2)C1)C(=O)/C=C/c1ccc(Cl)c(Cl)c1 (stereo not given), Cc1noc(C)c1-c1cccc(CNCc2ccc(-c3ccc(-c4nc5c(C)cccc5[nH]4)cc3)cc2)c1, CCN(CC)CCN(Cc1ccc(-c2ccc(C(F)(F)F)cc2)cc1)C(=O)Cn1cc(CCCc2cccc(F)c2F)c(=O)c2ccccc21, COC(=O)c1c(NC(=O)c2cccc(C(F)(F)F)c2)sc2c1CCN(Cc1ccccc1)C2, O=C(Nc1cccc(-c2ccc(-c3nc4ccc(C(F)(F)F)cc4[nH]3)s2)c1)c1ccncc1, CN(C)CCCOc1ccc(CCNCc2cccc(Oc3ccc(Cl)cc3)c2)cc1, COc1cc2ccccc2cc1CNCCCCCCNCc1cc2ccccc2cc1OC, COc1ccc(C(=O)CCC(=O)N(Cc2ccc(-c3ccc(CNCCc4ccc(S(C)(=O)=O)cc4)cn3)cc2)Cc2ccc3c(c2)OCO3)cc1F, CCN1CCCC1CN(Cc1ccc(-c2ccc(C(F)(F)F)cc2)cc1)C(=O)Cn1c(CCc2cccc(F)c2F)nc(=O)c2ccccc21 (stereo not given), O=C(NCCCCCN1CCC(c2c[nH]c3ccccc23)CC1)c1ccc(Cl)c(Cl)c1, CCCCCCCn1c(=N)n(CC(O)c2ccc(Cl)c(Cl)c2)c2ccccc21 (stereo not given), O=C(Nc1cccc(C(F)(F)F)c1)c1cccc2[nH]c(C(F)(F)F)nc12, Cc1cccc2[nH]c(-c3ccc(-c4ccc(NC(=O)c5cncn5C)cc4)s3)nc12, Nc1c(Cl)cc(C(O)CNCCCCCOCCc2ccc3ccccc3n2)cc1Cl (stereo not given)
